Screening results (PubChem BioAssay)
Rows were chosen to be rich in hits. Some 3.1% of all compounds tested hit in one or more screens of this group.
PP1 inh: PP1-alpha (human) inhibition in PP5 counter-screen | P62136 | inhibition, % at 6.7 µM | AID 2235 | purified PP1alpha, OMFP fluorescence | hit rate 0.9% among 320,000;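 active means inhibition above the mean inhibition of all tested compounds plus 3 SD, computed separately for each screening campaign, cut at about 15% in these data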
PP5 primary: inhibitors of human protein phosphatase 5 (PP5) | inhibition, % at 6.7 µM | AID 1987 | purified PP5c, OMFP substrate fluorescence | hit rate 0.18% among 320,000;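 active means inhibition above the campaign's mean inhibition across all tested compounds plus 3 SD, cut at about 9.5% in these data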
Target sequence (P53041 whole entry, looked up): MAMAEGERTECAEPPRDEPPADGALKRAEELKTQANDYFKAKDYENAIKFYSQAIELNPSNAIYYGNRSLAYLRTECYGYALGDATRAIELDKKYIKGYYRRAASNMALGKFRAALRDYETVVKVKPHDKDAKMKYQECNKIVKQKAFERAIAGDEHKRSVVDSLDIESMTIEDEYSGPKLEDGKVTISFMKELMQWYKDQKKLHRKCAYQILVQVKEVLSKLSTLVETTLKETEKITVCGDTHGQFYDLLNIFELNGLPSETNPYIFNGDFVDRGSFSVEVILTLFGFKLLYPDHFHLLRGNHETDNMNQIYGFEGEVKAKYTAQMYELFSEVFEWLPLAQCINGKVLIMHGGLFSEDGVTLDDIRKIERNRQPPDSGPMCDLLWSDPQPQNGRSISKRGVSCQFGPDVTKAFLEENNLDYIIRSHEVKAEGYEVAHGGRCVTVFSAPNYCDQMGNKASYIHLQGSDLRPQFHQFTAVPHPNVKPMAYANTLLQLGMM
CSC inhib: blocks cancer stem cells; hit rate 1.1% among 300,000; inhibition, % at 7.5 µM; cancer stem cell-like cells viability, luminescence; in the data active means inhibition above about 75%; inconclusive means no clear call, values can overlap the other calls; tested in HMLE shEcad cells
Beta cell apopt: blocks beta cell apoptosis; INS-1E cytokine-induced death, ATP luminescence, 48 h; percent of positive-control rescue, neutral wells zero; hit rate 0.8% among 300,000; AID 435005; protection from apoptosis, % (concentration not given with the values);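 active means Every replicate reaches about 75%, or at least half do and their mean reaches it too, limit read from the data; inconclusive means At least half of replicates reach the limit but their mean does not; inactive means Under half of replicates reach the limit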;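 further: higher means more ATP so stronger rescue from cytokine killing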
SKKanGAS inh: inhibitors of SKKanGAS S. pyogenes growth in kanamycin (SK-promoter or general growth effect). BacTiter-Glo, 6 h. inhibition, % at 7.5 µM. hit rate 1.3% among 300,000. AID 1662;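 active means mean replicate score, as percent of positive control median, at least 50; inconclusive means mean below 50 but one replicate at or above 50; inactive means mean and every replicate below 50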;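 further: strain carries kanamycin resistance gene driven by streptokinase promoter and grows in 40 µg/ml kanamycin; loss of luminescence reflects streptokinase promoter inhibition or plain growth inhibition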
PP1 inh confirm: confirmation of human PP1 phosphatase inhibitors. purified PP1alpha, OMFP substrate fluorescence. shares compounds with PP1 inh. hit rate 52% among 1,900. inhibition, % at 6.7 µM;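 active means mean PP1 inhibition above a set limit taken from the earlier primary screen, cut at about 15% in these data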
PP5 inh counter: counter-screen for PP1 inhibitors: human PP5 phosphatase inhibition; shares compounds with PP1 inh; purified PP5c, OMFP fluorescence; inhibition, % at 6.7 µM; hit rate 4% among 1,900; AID 2360;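 active means mean PP5 inhibition over triplicate wells above about 9.5% taken from the earlier PP1 screen, limit read from the data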
Hits are given with their value; . = inactive; ? = inconclusive; / = no result shown.

SMILES | PP1 inh | PP5 primary | CSC inhib | Beta cell apopt | SKKanGAS inh | PP1 inh confirm | PP5 inh counter
CCOC(=O)Cc1cc(=O)n2[nH]c(-c3ccccc3)c(-c3ccccc3)c2n1 | 39 | . | . | . | . | 40 | .
CCN1CCN(Cc2ccc(NC(=O)c3cc(NC(=O)c4cncc(-c5ccc(C#N)cc5)c4)cc(OC)c3)cc2C(F)(F)F)CC1 | 51.3 | . | . | 86.7 | . | . | .
O=C(CN1C(=O)S/C(=C\c2ccc(Cl)cc2)C1=O)NNC(=O)c1ccccc1O | 18.5 | . | . | . | . | . | .
Cc1cccc(N(Cc2ccccc2)C(=O)c2ccc(C)c(S(=O)(=O)N3CCOCC3)c2)c1 | . | . | / | . | / | / | /
Cc1ccc(C(=O)N2CCN(c3cccc(Cl)c3)CC2)cc1C | . | . | . | . | . | / | /
CCCc1cc(C(=O)Nc2ccc(OC)cc2[N+](=O)[O-])cs1 | / | / | / | / | . | / | /
O=C(CSc1nc2nc(-c3cccs3)cc(C(F)(F)F)c2c(=O)[nH]1)Nc1ccc(F)c(F)c1 | 39 | . | 104 | . | 88 | 30 | .
CCOc1ccccc1NC(=O)C1C2CCC(O2)C1C(=O)O (stereo not given) | 77.0 | 76.7 | . | . | . | 16.4 | 31.4
O=C(NC(NCc1cccnc1)C(Cl)(Cl)Cl)c1cccc2ccccc12 (stereo not given) | . | . | . | . | . | / | /
O=[N+]([O-])c1ccc(CN2CCN(c3ccc4ccccc4n3)CC2)cc1 | . | . | . | . | . | / | /
CC(=O)NC1C(=O)N(CCN2CCOCC2)c2ccc(Cl)cc21 (stereo not given) | / | / | . | . | . | / | /
Cc1cc(OCC(=O)Nc2ccc(N3CCCC3)cc2)cc(C)c1Cl | 17.7 | . | . | . | . | . | .
CN(Cc1nccn1C)C(=O)c1ccc(OC2CCN(CCc3ccccc3)CC2)cc1 | . | . | . | . | . | / | /
O=[N+]([O-])c1ccccc1SN(Cc1ccccc1)c1ccccn1 | . | . | . | . | . | / | /
CN(Cc1cc([N+](=O)[O-])c2cccnc2c1O)C1CCCCC1 | . | . | . | . | . | / | /
COc1cc2cc(CCCO)oc(=O)c2cc1OC | / | / | . | . | / | / | /
Cc1ccc(C(=O)COC(=O)c2ccccc2NC(=O)c2ccccc2)cc1[N+](=O)[O-] | . | . | . | . | . | / | /
CCN(CC)CCOC(=O)c1ccc(N/C=C(/C#N)c2nc(-c3cccc(OC)c3)cs2)cc1 | 53.8 | . | . | . | . | . | .
Cc1oc(S(=O)(=O)N2CCCCC2)cc1NC(=O)Nc1ccc(F)cc1 | . | . | . | . | . | / | /
COc1ccc(C2=NN(c3ccccc3)C(c3cn(CCC(=O)O)nc3-c3ccccc3)C2)cc1 (stereo not given) | 24.0 | . | . | . | . | . | .
N[C@H]1CONC1=O | . | . | . | . | . | / | /
CCCn1cnc2c(=S)nc(N)[nH]c21 | . | . | . | . | . | / | /
CC(OC(=O)CSc1ccc([N+](=O)[O-])cc1)C(=O)NCc1ccccc1 (stereo not given) | . | . | . | . | . | / | /
CCOC(=O)c1c(NC(=O)c2cccs2)sc2c1CCCC2 | . | . | . | . | . | / | /
Cc1c(C(=O)N2CCc3ccccc32)cnn1C | . | . | . | . | . | / | /
SMILES | PP1 inh | PP5 primary | CSC inhib | Beta cell apopt | SKKanGAS inh | PP1 inh confirm | PP5 inh counter
O=Cc1cn(-c2ccccc2)nc1-c1cc2cc(O)ccc2oc1=O | 28 | . | . | . | . | 18 | .
CCc1ccc(NC(=O)C2C3CCC(O3)C2C(=O)O)cc1 (stereo not given) | 74 | 80 | . | . | . | 18 | 38
Cc1cccc(N2CCN(C(=O)c3cc(COc4ccc(F)c(F)c4)on3)CC2)n1 | . | . | . | . | . | / | /
CCCCCCCCCCCCCCCC[n+]1ccc(C(N)=O)cc1 | 41.4 | . | / | . | / | 25.3 | .
Cc1ccc(-n2c(=O)cc(NCc3cccnc3)[nH]c2=O)cc1 | 24.6 | . | . | . | . | . | .
Cc1ccc(N2CCN(CC(O)COc3cccc4ccccc34)CC2)cc1 (stereo not given) | . | . | . | . | . | / | /
Cc1cc(C)c(C(=O)OCc2csc(CC(=O)Nc3ccccc3C)n2)c(C)c1 | 20.5 | . | . | . | . | . | .
Clc1ccc(SCc2cc(N3CCOCC3)nc(-c3ccccn3)n2)cc1 | 23.7 | . | . | 98.9 | . | 32.3 | .
Oc1c(CN2CCc3ccccc3C2)cc(Cl)c2cccnc12 | 31.2 | . | 83.7 | . | 89.3 | 39.9 | .
CC1C(=O)NN=C1C(=O)N/N=C/c1cccs1 (stereo not given) | . | . | . | . | . | / | /
COc1ccc2[nH]c3c(c2c1)CCn1c-3nc2ccccc2c1=O | 26 | . | / | . | / | 22 | .
COc1ccc2[nH]c3c(=O)n(CCCCC(=O)N4CCCC4)c(=S)[nH]c3c2c1 | 36.2 | . | . | . | . | 32.8 | .
COC(=O)c1cc(NC(=S)N2CCN(C(=O)C3CCCO3)CC2)cc(C(=O)OC)c1 (stereo not given) | . | . | . | . | . | / | /
Cc1ccc(C(=O)N2CCN(c3ccccc3)CC2)cc1C | 32.3 | . | . | . | . | . | .
O=C(O)C1C2CCC(O2)C1C(=O)Nc1cccc(F)c1 (stereo not given) | 54.6 | 52.1 | . | . | . | . | 17.3
Nc1nc(-c2ccccc2)c(-c2ccccc2)s1 | . | . | . | / | . | / | /
CSc1ccccc1NC(=O)COC(=O)c1ccc(-n2nc(C)cc2C)cc1 | / | / | . | . | / | / | /
COc1ccc(/C=C/c2nnc(NC(=O)COc3ccc(C)cc3)s2)cc1 | 17.7 | . | / | . | . | . | .
CCCOc1ccc(-c2c(C(=O)N/N=C/c3cccnc3)nnn2-c2nonc2N)cc1 | 27 | . | . | . | . | 21 | .
Cc1cc(NC(=O)c2coc(=O)c(Br)c2)ccc1C(C)C | . | . | . | . | . | / | /
CCc1ccc(NC(=O)C2CCN(c3c(N4CCCC4)c(=O)c3=O)CC2)cc1 | . | . | . | . | . | / | /
C#CCOCCOCCOCCNc1nc(N2CCN(C(=O)[C@H]([C@@H](C)CC)n3cc([C@@H](N)CC(C)C)nn3)CC2)nc(N2CCN(C(=O)[C@H](Cc3cc4ccccc4[nH]3)n3cc([C@@H](N)Cc4ccc(O)cc4)nn3)CC2)n1 | 25 | . | . | . | . | . | .
CCCCCCCCCCCCCCCC[n+]1cccc(C(=O)N(CC)CC)c1 | 30.6 | . | 142.8 | 90.7 | 91.7 | . | .
Cc1ccccc1Oc1nc(-c2ccccn2)nc2ccccc12 | 19.9 | . | . | 87.6 | 103.5 | 16.2 | .
CC(=O)N1N=C(c2ccccc2OC(=O)/C=C/c2ccccc2)CC1c1ccccc1 (stereo not given) | 21.3 | . | . | . | . | . | .
O=C(NCCNC(=O)c1ccc(Cl)cc1Cl)c1cnccn1 | . | . | . | . | . | / | /
